Consider 40 compounds from PubChem BioAssay (EPA / NIEHS).

Structures are written as SMILES. The source made the active and inactive calls. How the source made its calls: active means hit-call score of the fitted dose curve at least 0.9, where 1 is the maximum; inactive means score below 0.9.

This assay is described as follows: ATG_BRE_CIS: Attagene CIS-FACTORIAL HepG2 Assay for human Bone Morphogenetic Protein (BMP) Response Element (BRE) (AID 2282933). The conditions noted are these: HepG2 BMP response element reporter, Attagene transcription factor profiling; actives raise or lower the signal. On the procedure:
ATG_CIS is a cell-based, multiplexed-readout assay that uses HepG2, a human liver cell line, with measurements taken at 24 hours after chemical dosing in a 24-well plate.ATG_BRE_CIS is one of 52 assay component(s) measured or calculated from the ATG_CIS assay. It is designed to make measurements of mRNA induction, a form of inducible reporter, as detected with fluorescence intensity signals by Reverse transcription polymerase chain reaction (RT-PCR) and Capillary electrophoresis technology.Data from the assay component ATG_BRE_CIS was analyzed into 1 assay endpoint. This assay endpoint, ATG_BRE_CIS, was analyzed with bidirectional fitting relative to DMSO as the negative control and baseline of activity. Using a type of inducible reporter, measures of mRNA for gain or loss-of-signal activity can be used to understand the reporter gene at the transcription factor-level as they relate to the gene SMAD1. Furthermore, this assay endpoint can be referred to as a primary readout, because this assay has produced multiple assay endpoints where this one serves a reporter gene function. To generalize the intended target to other relatable targets, this assay endpoint is annotated to the dna binding intended target family, where the subfamily is Smad protein.
Human liver HepG2 cells are transiently transfected with multiple reporter transcription units (MRTUs) in 6-well plates using FuGene 6 reagent (Roche; 3 ml FuGene/1 mg DNA). The MRTU constructs are regulated by a cis-regulating element (promoter). […] A major difference between the CIS and TRANS system is that in CIS activities of endogenous TFs are measured, whereas the TRANS assay evaluates changes in activities of exogenous, chimeric NR-Gal4 proteins. […] At the end of 24 hour incubation, total RNA was isolated using TriZol reagent (Invitrogen). The isolated RNA is then reverse-transcribed using oligo(dT) primer and Mo-MLV reverse transcriptase (Invitrogen) with DNAse I (Ambion) treatment for 30 min. The one-tenth of the produced cDNA was amplified by PCR using Taq DNA polymerase (Invitrogen) and two reporter sequence-specific primers. The PCR products were fluorescently labeled by primer extension with 6-arboxyfluorescein (6-FAM) 5'-labeled reporter sequence-specific primer (2 min at 95 C, 20 s at 68 C and 10 min at 72 C) and these products were digested with 5U of HpaI (New England Biolabs) for 2h at 37 C. The fragments were purified using Qiaquick PCR columns (Qiagen), analyzed on an ABI 3130xL genetic analyzer (Applied Biosystems) with peak positions identified by using a set of X-rhodamine (ROX)-labeled MapMarker1000 molecular weight standards (BioVentures). The raw capillary electrophoresis data was processed using Attagraph software (Attagene).
On to `CCc1c(C(=O)NN2CCCCC2)nn(-c2ccc(Cl)cc2Cl)c1-c1ccc(Br)cc1`, for which the call was inactive.

With `COc1cccc2c1C(=O)c1c(O)c3c(c(O)c1C2=O)C[C@@](O)(C(=O)CO)C[C@@H]3O[C@H]1C[C@H](N)[C@H](O)[C@H](C)O1`, the compound was called inactive.

With `CCCCCCCCCCCCCCCC`, the compound was classed as inactive.

Take `CCNc1cccc(C)c1`: the result was inactive.

For the compound `c1cc(-c2ccncc2)ccn1`, the call was inactive.

On to `COC(=O)c1ccc(O)cc1`, for which the result was inactive.

For `Clc1cc(Cl)c(Cl)cc1Cl`, the compound was called inactive.

As to `CCCCCCCC=O`, the compound was classed as inactive.

Consider `Cc1cccc([N+](=O)[O-])c1C`, for which the call was inactive.

In the case of `COc1ccc(S(=O)(=O)N2C(=O)[C@@](c3ccccc3OC)(N3C[C@H](O)C[C@H]3C(=O)N(C)C)c3cc(Cl)ccc32)c(OC)c1`, the AC50 is 55.5 µM (active).

For the compound `Cc1cc(NC(=O)C(=O)O)cc(C)c1Oc1ccc(O)c2c1CCC2`, the result was inactive.

On to `CCCCCCCCCCCCCO`, for which the half-maximal activity concentration (AC50) was 34.3 µM (active).

Consider `Nc1nc(N)c2nc(CNc3ccc(C(=O)N[C@@H](CCC(=O)O)C(=O)O)cc3)cnc2n1`, for which the compound was classed as inactive.

`O=C(O)CCCCC(=O)O`: the compound was classed as inactive.

In the case of `NCC1(Cc2noc(=O)[nH]2)CCCCC1`, the result was inactive.

Turning to `NC(=O)Cn1c(=O)cc(CCN2CCN(c3nccc4sccc34)CC2)c2ccc(F)cc21`, the result was inactive.

As for `CCCCc1ccc2c(n1)[C@@H](c1ccc(OC)cc1C[C@H](C)C(=O)O)[C@H](C(=O)O)[C@H]2c1ccc2c(c1)OCO2`, the compound was classed as inactive.

Consider `CCCCCCCCCCCC(=O)OC`, for which the compound was classed as inactive.

`CC(C)(C)c1cc(O)c(C(C)(C)C)cc1O`: the AC50 is 30.4 µM (active).

Regarding `CC(=O)C(C)=CC1C(C)=CCCC1(C)C` (stereo not given), the compound was classed as inactive.

On to `CC(CO)OC(C)CO` (stereo not given) (tested in a mixture with another compound), for which the result was inactive.

Regarding `Cc1cccc(C)c1O`, the compound was called inactive.

For the compound `CCCCN(CCCC)CCCC`, the result was inactive.

For `Cc1nc(C)nc(N2C[C@@H](C)N(c3ccnc([C@@H](C)O)n3)[C@@H](C)C2)n1`, the call was inactive.

For the compound `CN[C@H]1CC[C@@H](c2ccc(Cl)c(Cl)c2)c2ccc(S(N)(=O)=O)cc21`, the call was inactive.

With `O=[N+]([O-])C(CO)(CO)CO`, the call was inactive.

On to `CCOc1ccc2c(c1)C(C)=CC(C)(C)N2`, for which the result was inactive.

On to `CCCCCCCCCCCCCCCCCC(=O)O`, for which the call was inactive.

Consider `Cc1ccc2ncccc2c1`, for which the call was inactive.

Take `CCOC(=O)CCC(=O)OCC`: the result was inactive.

On to `O=C(O)Cc1ccccc1Nc1c(Cl)cccc1Cl`, for which the compound was called inactive.

As to `CC(=O)OC/C=C(\C)CCC=C(C)C`, the compound was called inactive.

On to `Cc1ccc(C)c(C)c1`, for which the result was inactive.

Regarding `CC(=O)OCCOCCOCCOC(C)=O`, the compound was called inactive.

As to `Nc1ccccc1N`, the concentration at half-maximal activity (AC50) is 5.4 µM (active).

For `C=CCOC(=O)c1ccccc1C(=O)OCC=C`, the result was inactive.

`NCCO`: the result was inactive.

In the case of `CC(=O)Oc1ccccc1C(=O)O`, the call was inactive.

Consider `CC1=C(/C=C/C(C)=C/C=C/C(C)=C/CO)C(C)(C)CCC1`, for which the compound was called inactive.

As for `COc1ccc2c(c1)c(CC(=O)O)c(C)n2C(=O)c1ccc(Cl)cc1`, the compound was classed as inactive.

By AC50 is commonly meant the concentration at which the activity in the assay is half-maximal.
